Screens from PubChem.
LASV entry inh = qHTS for Inhibitors of binding or entry into cells for Lassa Virus; Lassa virus pseudotype entry inhibition, cell reporter; Potency, µM (titrated, usually from 37.9 µM), for inactives: top-dose activity change, negative = inhibition, hits mostly inhibitors; actives 1.2% (n = 300,000); AID 540256, 2011; calls by dose curve; tested in HEK293 cells; also: nearly all actives have a fitted effect of over 50% in size
AmpC inh detg = qHTS Inhibitors of AmpC Beta-Lactamase (assay with detergent); AID 485294, 2010; actives 0.041% (n = 370,000); P00811; Potency, µM (doses to about 114 µM), for inactives: top-dose activity change, negative = inhibition, most hits filed as inhibitors; AmpC hydrolysis of nitrocefin, absorbance 480 nm, 0.01% Triton;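 also: 0% = no-compound wells and -100% = no-enzyme wells; nearly all actives have a fitted effect of over 25% in size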
Target sequence (P00811 whole entry, looked up): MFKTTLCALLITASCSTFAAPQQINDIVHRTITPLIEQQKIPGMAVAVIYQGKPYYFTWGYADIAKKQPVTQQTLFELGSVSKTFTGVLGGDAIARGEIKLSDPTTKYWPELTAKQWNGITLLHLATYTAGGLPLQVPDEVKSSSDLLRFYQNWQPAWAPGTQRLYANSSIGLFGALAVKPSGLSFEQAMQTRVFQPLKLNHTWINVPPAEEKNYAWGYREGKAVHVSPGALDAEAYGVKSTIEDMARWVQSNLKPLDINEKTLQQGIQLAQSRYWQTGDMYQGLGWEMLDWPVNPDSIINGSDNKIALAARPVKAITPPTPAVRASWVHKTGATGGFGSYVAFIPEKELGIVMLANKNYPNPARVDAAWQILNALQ
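AmpC (5.3 nM in the dispensed reagent) in 20 mM phosphate pH 7.0 with 0.01% (detergent screen) or 0.0001% Triton X-100 was preincubated with compounds for 15 min at room temperature. Nitrocefin was then added from an 800 uM solution, and hydrolysis was followed at 480 nm.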
AMA1-RON2 inh = qHTS for Inhibitors of AMA1-RON; Towards Development of Antimalarial Drug Lead: Primary Screen. Plasmodium falciparum AMA1 (3D7) - RON2 peptide interaction. AlphaScreen AMA1-biotinylated RON2 peptide binding. Potency, µM (series often up to 58.2 µM), for inactives: at the highest dose activity change, negative = inhibition, usual class: inhibitors. actives 0.2% (n = 360,000). AID 720542, 2013;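 also: 0% = vehicle wells and -100% = peptide control; nearly all actives have a fitted effect of over 45% in size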
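AMA1 (3D7) with his tag at 25 nM final met compounds first, then biotinylated RON2 peptide at 25 nM; detection used donor plus acceptor beads, 10 µg/mL apiece, read by AlphaScreen after 30 min at room temperature.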
AmpC inh no detg = qHTS Inhibitors of AmpC Beta-Lactamase (assay without detergent). Potency, µM (doses to about 57.1 µM), for inactives: top-dose activity change, negative = inhibition, hits mostly inhibitors. actives 0.52% (n = 330,000). AID 485341, 2010. AmpC nitrocefin hydrolysis, absorbance 480 nm, 0.0001% Triton;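 also: plate controls were no compound for no effect and no enzyme for full effect; nearly all actives have a fitted effect of over 20% in size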
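AmpC (5.3 nM in the dispensed reagent) in 20 mM phosphate pH 7.0 with 0.01% (detergent screen) or 0.0001% Triton X-100 was preincubated with compounds for 15 min at room temperature. Nitrocefin was then added from an 800 uM solution, and hydrolysis was followed at 480 nm.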
Marburg entry inh = qHTS for inhibitors of binding or entry into cells for Marburg Virus | Marburg virus pseudotyped entry inhibition, cell reporter | Potency, µM (series often up to 37.8 µM), for the others: at the top dose activity change, negative = inhibition, usual class: inhibitors | actives 1.8% (n = 300,000); calls by dose curve; tested in HEK293 cells
* marks the source's active call; other numbers are inactive results; ? = inconclusive; / = not tested or not shown; ! = not confirmed by another sample; [ ] = remark or other dose. An excerpt weighted towards active compounds, which were near 2.3% of everything screened. Unless noted, calls follow the shape of the dose curve; as a rule, active = well fitted curve in the direction sought with a large enough effect; inconclusive = small, poorly fitted or top-dose-only effect, or another doubt; inactive = no such curve, though single readings can be large; an effect the other way counts as inactive or inconclusive. Unless noted, % is scaled to controls: 0 for no effect and ±100 for the full control effect; potency is read from the fitted curve at half-maximal effect.

SMILES	LASV entry inh	AmpC inh detg	AMA1-RON2 inh	AmpC inh no detg	Marburg entry inh
S=C(NCCCN1CCOCC1)NCCCN1CCOCC1	-13.6%	-0.1%	-10.4%	-33.1%	-14.6%
COc1ccc(NC(=O)CC2C(=O)N(c3ccc(C)cc3)C(=O)N2Cc2ccc3c(c2)OCO3)cc1 (configuration not stated)	?	1.2%	/	/	-21.5%[46.1 µM]
Cc1ccc(Sc2ccc(N3CCCC(C(=O)Nc4ccc(F)cc4F)C3)nn2)cc1 (configuration not stated)	0.891µM*	10.1%	/	/	?
CNc1ccc2nc3ccccc3[n+](C)c2c1	/	2.7%	?	-45.2%	/
COc1ccc2c(=O)c(C(=O)NCCc3ccc(OC)c(OC)c3)c[nH]c2c1	?	?	5.1%	60.6%	7.3µM*
COc1ccc(-c2csc(NC(=O)C3CCCCN3S(=O)(=O)c3ccccc3)n2)cc1 (configuration not stated)	15.8µM*	-5.5%	-12.4%	?	?
Cc1cc(COC(=O)C2N3C(=O)[C@@H](NC(=O)COc4ccccc4)[C@H]3SC2(C)C)on1 (some centres not stated)	/	1.6%	-6.3%	25.4%	/
COc1ccccc1-c1c(C)nn2c(N3CCC(C)CC3)cc(C)nc12	-11.2%[46.1 µM]	-1.7%	6.6%	-11.2%	?
CCOc1ccccc1NC(=O)c1ccc2c(c1)CCN2S(C)(=O)=O	-1.7%[46.1 µM]	19.9%	/	/	-9.9%[46.1 µM]
Fc1cccc(CNc2ncnc3ccc(-c4cccnc4)cc23)c1	/	?	/	-33.9%	/
Cc1ccc2c(c1)Cc1nc3ccccc3nc1-2	?	3.1%	27.0%	-3.5%	6.31µM*
Cc1c(C)c2c(c(C)c1O)CCC(C)(CN1CCN(c3cc(N4CCCC4)nc(N4CCCC4)n3)CC1)O2 (configuration not stated)	/	/	/	/	10µM*
c1ccc(-c2cn3nc(-c4ccccc4)cnc3n2)cc1	?	1.5%	24.2%	-11.6%	-4.1%
CC1CCCCC1NC(=O)COC(=O)c1c2c(nc3ccccc13)/C(=C/c1ccco1)CC2 (configuration not stated)	10.3%	?	?	15.8µM*	-1.7%
CCNC(=O)CN(c1ccccc1)S(=O)(=O)c1ccc(Cl)cc1	0.6%	-10.9%	-6.7%	-6.8%	10.0%
COC(=O)N[C@H](C(C(=O)OC)=C(C)NCc1ccccc1)c1ccc(Cl)cc1	/	/	/	/	-16.7%[14.2 µM]
Cc1ccc(C2c3[nH]c4ccccc4c3CCN2C(=O)CCc2ccccc2)cc1 (configuration not stated)	3.16µM*	-0.8%	/	/	/
Cc1ccc([S+](=O)([O-])N[C@@H]2COC(=O)CC=C[C@H](C)COC(=O)N[C@@H](C)C(=O)CC=C[C@H]2C)cc1	/	/	/	/	11.3%[14.2 µM]
COc1ccc(-c2cc3ccc(O)c(CN4CCCC4)c3oc2=O)cc1OC	13.1%[46.1 µM]	6.8%	/	/	/
O=C(CNCCC1=CCCCC1)Nc1ccc(N2CCCCCC2)cc1	?	-11.9%	35.5µM*	56.6%	?
COc1ccc(NC(=O)N2CCc3nc(COc4ccccc4)c4c(c3C2)CO[C@@H](C)C4)cc1	/	/	/	/	-18.9%[14.2 µM]
CC(=O)N1CCN(S(=O)(=O)c2cccc(C(=O)N(C)Cc3ccc(C)o3)c2)CC1	0.7%[46.1 µM]	?	12.2%	143.1%	6.8%
CC1(C)CC(N2CCCC2)=CC(=[N+]2CCCC2)C1	?	-5.2%	6.8%	-15.2%	2.06µM*
CCCCCC(=O)N1C[C@H](O)[C@@H](n2cc(C3CC3)nn2)C[C@H]1c1ccc(OC)cc1	5.4%[46.1 µM]	/	/	/	/
CC1CN(C(=O)N2CCC(C(=O)NCCCc3ccccc3)CC2)c2ccccc2O1 (configuration not stated)	12.1%[46.1 µM]	-1.6%	/	/	/
SMILES	LASV entry inh	AmpC inh detg	AMA1-RON2 inh	AmpC inh no detg	Marburg entry inh
CC#CCN1c2ccccc2[C@]23CCC(=O)N(Cc4cccc(C(F)(F)F)c4)C2=NC(C(=O)OC)=C(C(=O)OC)[C@H]13	/	/	/	/	18.5%[14.2 µM]
COc1ccc(-c2noc(N3CCC(C(=O)N4CCN(c5cccc(OC)c5)CC4)CC3)n2)cc1	-11.3%[46.1 µM]	0.4%	/	/	/
CCOc1ccc2ccccc2c1C(=O)N[C@@H]1C(=O)N2[C@@H]1SC(C)(C)[C@@H]2C(=O)O	/	5.01µM*	14.5%	5.62µM*!	/
O=C(NN1C(=O)/C(=C/C=C/c2ccco2)SC1=S)c1ccccc1O	-13.9%	4.0%	-29.8%	15.8µM*	-4.5%
O=C(NC(=O)N1CCN(c2ccc(F)cc2)CC1)c1ccccc1	-38.7%[14.3 µM]	-4.5%	-12.2%	3.5%	?
COc1cc(C(CCN2CCOCC2)c2c(OC)cc(OC)c3c2OC(=O)CC3c2ccc(N(C)C)cc2)cc(OC)c1OC (configuration not stated)	/	0.2%	20µM*	197.6%	/
CCOC(=O)c1ccc(N2C(=O)c3n[nH]c(-c4ccco4)c3C2c2cccc([N+](=O)[O-])c2)cc1 (configuration not stated)	?	-5.7%	16.8%	-31.7%	5.01µM*
Oc1cccc(-c2nc3ccccc3s2)c1	?	-13.5%	-18.4%	-19.7%	7.08µM*
COC(=O)CSCc1nc(-c2ccc(C(=O)OC)cc2)oc1C	7.08µM*	13.7%	/	/	/
C=CCOC(=O)C(C(C)=O)[C@@H](NC(=O)OC)c1ccc(Cl)cc1 (some centres not stated)	/	/	/	/	-10.3%[14.2 µM]
COC(=O)CC=C1c2ccccc2[C@@H](OC)[C@@H]1C	?	/	/	/	16.2%[14.2 µM]
COc1ccc(C)c2sc(N(Cc3cccnc3)C(=O)CCc3ccccc3)nc12	0.4%[46.1 µM]	4.4%	/	/	/
C[C@@H]1CC2=CCCC2[C@]2(O1)C(=O)Nc1cccc(Br)c12 (some centres not stated)	/	/	/	/	1.3%[14.2 µM]
CCC(COC)NCc1cn(-c2ccc(OC)cc2)nc1-c1cccc(F)c1 (configuration not stated)	?	1.3%	-5.9%	65.8%	10µM*
Cc1ccc(-c2nc(CN3CCN(C(=O)C4CCCO4)CC3)cs2)cc1 (configuration not stated)	?	8.8%	-5.1%	139.5%	17.8µM*
CC1(C)CC(N2CCN(Cc3ccccc3)CC2)=CC(=[N+]2CCCCC2)C1	?	-1.5%	-25.6%	47.2%	6.51µM*
COc1cc(CNCCc2ccccc2)cc(Br)c1OCC(=O)Nc1ccccc1C	3.3%	?	-1.0%	94.7%	20.6µM*
CCC1(O)CC2CN(CCc3c([nH]c4ccccc34)C(C(=O)OC)(c3cc4c(cc3OC)N(C=O)C3C(O)(C(=O)OC)C(OC(C)=O)C5(CC)C=CCN6CCC43C65)C2)C1 (configuration not stated)	?	/	4.3%	/	?
Cc1ccc(C2(C)NC(=O)N(CC(=O)c3ccc(Cl)s3)C2=O)cc1 (configuration not stated)	2.9%	-9.2%	0.0%	28.2µM*	?
CC(/C=N/NC(=O)c1cc(-c2ccncc2)nc2ccccc12)=C\c1ccco1	-49.2%[14.3 µM]	-7.3%	65.3%	-21.6%	2.91µM*
CCCC=CC1C(=O)[C@@H]2O[C@H]2C2(OCC(CC)(CC)CO2)C1CO (some centres not stated)	/	/	/	/	-11.4%[14.2 µM]
O=[N+]([O-])c1ccccc1/C=N\N1CCN(c2ccccc2)CC1	/	-1.2%	22.4µM*	-27.2%	/
O=C(CSc1nc(-c2cccc(F)c2)[nH]c1-c1ccccc1)Nc1ccc2c(c1)OCCO2	10µM*	7.1%	/	/	?
CCOC(=O)/C(=C\c1ccc(N2CCC(c3ccccc3)=N2)cc1)C(C)=O	7.94µM*	/	19.7%	/	2.82µM*
